# Source: PubChem BioAssay AID1159506 (National Center for Advancing Translational Sciences (NCATS), 2015)
# The full ranking holds about 59,000 sequences; the median of the read-out is about -0.00055, and the lowest 2% start at about -2. Shown is part of a subset that was picked to be rich in the lowest values.
# Assay: Identification of proteins required for the processing of the EWS-FLI1 nascent transcript;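 also: robust z of luciferase light less the median z of siRNAs with the same seed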
# Settings: TC32 Ewing sarcoma NR0B1-luc vs CMV-luc (EWS-FLI1 target promoter against control promoter), 48 h; screened at 20 nM (by protocol)
# Method in brief: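 Three siRNAs per gene, each in a separate well at 20 nM, were transfected into TC32 cells bearing either reporter construct. Luminescence was measured two days on, and per-gene comparison relied on seed-corrected Z values.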
row,Sequence,seed-corrected z-score
1,UUAUUUAUCUGAGUUGUGA against NFIA-AS1,-2.52
2,UACGUUUCUGAAGAAGGUG against FAM231D,1.63
3,UGACCUCCAACACUAGUGC against VPS8,0.213
4,UUUGUUAGUCAGGUAUUCC against CCDC121,2.03
5,UCAUGUAAAACUCUCGGCC against PARS2,-0.0062
6,AUAGAGCUUAUAGAAGCGG against USP11,0.792
7,ACAGUGGUGAGUUAUCUCA against CDC42,-2.8
8,UACCUCAUAGGAUAACACC against MPP4,0.19
9,AUAGGUUUGUGAUCCAACC against AAED1,0.186
10,AAUUCGCAAAGAAUGAUGC against CNN1,0.159
11,AAUAUCCCAAUGUUCAUGC against FHDC1,-2.13
12,UUUGUUACUUUGUCCAUUC against ARMC9,-0.253
13,UCCCUGGUAAAGUAUAGUC against EGFEM1P,-1.34
14,AAUGCUAUUACGGUUGAUG against FBXL6,-0.269
15,AUUGUAACCAGUCACGUAC against FLRT3,0.235
16,AAAAGUAUCAGCAGAAGUC against GPR156,-0.243
17,UAUACGAUAAUGAAAUUCC against SPINK13,0.358
18,UAGACUAGAAUGGUCACUC against DDIAS,0.728

row,Sequence,seed-corrected z-score
1,UAACUAUAGUGGUUAGGUC against IL7R,-0.304
2,UCUGUUGCUGCCUAAACUC against TMEM198B,0.298
3,UAAAGAUGCAGAUAAUAAC against NMUR1,0.231
4,UAAAGACUACAAGCACAGC against OR51B5,-2.14
5,AUCUAUCUGACCCAAAUCC against HNRNPH1,-2.26
6,UUCUUCAUUCCUGCUAGGC against EEF1B2P5,-0.108
7,UUUGCCUAGACUAUGCUUG against PPARGC1B,-1.6
8,AAUGAUCACACCUAAGCCC against USH2A,-3.89
9,UCUGUAGUCAGUUUGGUUG against LDB1,-0.7
10,UUCCGGAUAGCCUACAUCC against USP36,-0.445
11,AUCUGUCUGAGUGCAAAUC against HIPK1,-0.0595
12,UACAGUACAAGUAUGAGCU against CYB561D2,-1.33
13,UGCUGCAAGAGGUUAUUCC against HAS1,0.441
14,UUGUUUUCACUUCCAAUGC against FCAMR,-0.0643
15,UUGACAAAAGUGAGGAUCG against LGALS14,0.5
16,AUGGGUCUCAUGCUCCUCU against TMEM74B,-2.13
17,UGGGUGAUAAGAAAAACAG against CD40LG,-0.837
18,UCUCUUGAGAGCGCGGUUG against RGS8,1.31
